High-throughput results as filed in PubChem.
DAX1 inh-1: inhibitors of DAX1 repression of SF-1 activated StAR promoter | HEK293T StAR-luciferase reporter, SF-1/DAX-1 repression relief | inhibition, % at 6.8 µM | 370,000 tested, 1.1% active;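 active = inhibition above the mean over all tested compounds plus 3 SD, cut at about 3.6% in these data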;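 note: higher inhibition means more luminescence from relief of DAX-1 repression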
hcDAF12 agonist: activates DAF-12 receptor from parasite H. contortus; 370,000 tested, 1.4% active; AID 652067; HEK293 hcDAF-12 lit1-tk-luc reporter, luminescence; 0% DMSO, 100% Δ7-dafachronic acid; activation, % at 6.8 µM;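 active = activation above the mean of all tested compounds plus 3 SD, cut at about 5.5% in these data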
DAX1 inh-2: inhibits human nuclear receptor DAX1 | P51843 | HEK293 Gal4-DAX1 luciferase reporter, luminescence | inhibition, % at 6.75 µM | 340,000 tested, 0.99% active | AID 504766;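 active = inhibition above the mean over all tested compounds plus 3 SD, cut at about 4.2% in these data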;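 note: inhibition shows as a rise in luminescence from relieved DAX1 repression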
Target sequence (P51843 207-470 limits assumed): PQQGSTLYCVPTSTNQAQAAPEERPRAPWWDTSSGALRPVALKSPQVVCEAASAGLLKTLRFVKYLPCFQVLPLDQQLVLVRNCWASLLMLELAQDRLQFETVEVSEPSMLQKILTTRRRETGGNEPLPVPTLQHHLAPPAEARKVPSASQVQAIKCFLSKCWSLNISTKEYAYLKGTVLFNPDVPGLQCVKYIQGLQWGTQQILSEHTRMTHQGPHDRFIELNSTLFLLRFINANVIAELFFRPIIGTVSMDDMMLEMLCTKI
ssDAF12 agonist: activates DAF-12 receptor from parasite S. stercoralis; HEK293 ssDAF-12/GRIP1 lit1-tk-luc reporter, luminescence; % of 3 µM dafachronic acid response; 370,000 tested, 1% active; activation, % at 6.8 µM;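 active = activation above the mean over all tested compounds plus 3 SD, cut at about 0.9% in these data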
AHR act: activators of human aryl hydrocarbon receptor; 320,000 tested, 2.5% active; AHR-responsive luciferase reporter cells, luminescence; P35869; activation, % at 5 µM; in the data active = activation above about 47%
hgDAF-12 ag: activates the H. glycines DAF-12 receptor ligand-binding domain; HEK293 GAL4-hgDAF12 UAS-luciferase reporter, agonist luminescence; normalized to butyrate control; activation, % at 6.8 µM; 370,000 tested, 1.8% active;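 active = activation above a cutoff set at the mean of all screened compounds plus 3 SD, cut at about 10% in these data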
Large screens that a line does not name were inactive. Hits are enriched below; roughly 5.7% of the tested compounds scored in any of these assays.

COc1ccc(C(=O)NNC(=O)c2cc3ccccc3cc2O)cc1	none
O=C(Nc1ncnc2sc3c(c12)CCC3)c1ccco1	none
Cc1ccc2nc(-c3cccc(Br)c3)c(Cc3cccc(Cl)c3)n2c1	DAX1 inh-1 7.3 (no result: DAX1 inh-2, AHR act)
CCOC(=O)c1c(NC(=O)C2C3CCC(O3)C2C(=O)O)sc(C)c1-c1ccc(C)cc1 (configuration not stated)	none
O=C(Nc1ccc2c(c1)OCCO2)c1ccc(Cl)c([N+](=O)[O-])c1	hgDAF-12 ag 13
O=C(Cc1ccc([N+](=O)[O-])cc1)Nc1ccc2c(c1)OCO2	none
CCOC(=O)c1c(-c2ccccc2)nc2cc(C)ccn12	DAX1 inh-2 4.6
Cn1c(CNC(=O)c2ccc(F)cc2)nc2ccccc21	none
Cc1sc2ncnc(NCc3cccs3)c2c1C	none
Cc1sc2nc(CN3CCOCC3)nc(NS(=O)(=O)c3ccc4c(c3)OCCO4)c2c1C	none
Cc1ccc(C(=O)Nc2ccccc2-c2ccccc2)cc1[N+](=O)[O-]	none
Cc1ccc(C(=O)Cn2cnc3ccccc3c2=O)cc1C	none
C=CCn1c(SCC#N)nnc1-c1ccc2ncccc2c1	none
Cc1cnc(NC(=O)c2cccs2)s1	hcDAF12 agonist 6.2, hgDAF-12 ag 12
COc1ccc2nc(NC(=O)c3ccc([N+](=O)[O-])o3)sc2c1	AHR act 52
CCCc1cc(C(=O)NCc2cccs2)no1	ssDAF12 agonist 2.0
C=C(C)Cn1cnc2c(oc3nc4c(cc32)CCCC4)c1=O	DAX1 inh-2 6.6
Cc1cc(=O)oc2cc(NC(=O)c3cc(F)ccc3F)ccc12	none
O=C(O)c1ccc(N/N=C/C=C/c2ccccc2[N+](=O)[O-])cc1	ssDAF12 agonist 3.6, hgDAF-12 ag 11.9
Cc1ccc(Nc2nc(-c3sc(N)nc3C)cs2)cc1	hcDAF12 agonist 5.8 (no result: AHR act)
COC(=O)c1c(NC(=O)CN2CCN(c3ccccc3Cl)CC2)sc(C)c1C	ssDAF12 agonist 1.1
CCn1c2ccccc2c2cc(NC(C)=O)ccc21	AHR act 50.5
CC(=O)c1c(C)[nH]c(C(=O)Nc2ccccc2N2CCOCC2)c1C	AHR act 71.5
Cc1ccc(NC(=O)c2oc3ccccc3c2NC(=O)c2ccc3c(c2)OCO3)cc1	ssDAF12 agonist 1.1
O=C1OCCN1C(=O)[C@H]1[C@H](c2ccc(Cl)cc2)C(c2ccc(F)cc2)=NN1c1ccccc1	DAX1 inh-1 3.8 (no result: AHR act)
CC(=O)c1cccc(S(=O)(=O)N2CCCC(c3nc(-c4ccc(C)o4)no3)C2)c1 (configuration not stated)	none
O=C(Nc1cccc(C(F)(F)F)c1)c1cc[n+]([O-])cc1	none
O=C(C[n+]1cc(-c2ccc(F)cc2)n2c1CCC2)c1cccs1	DAX1 inh-2 6.7
O=C(c1cc(-c2ccc(F)cc2)nc2ccccc12)N1CCC1	none
Cc1ccc(-n2ncc3c(NCc4cccnc4)ncnc32)c(C)c1	none
COc1ccc(-n2c(C)cc(/C=C3\SC(=S)NC3=O)c2C)cc1	none
C[C@H](O)[C@@H]1C(=O)N2CCc3ccc(N4CCN(C)CC4)cc3[C@@H]2C[C@@H]1N(C)C(=O)Nc1cc(Cl)cc(Cl)c1	none (no result: AHR act)
CCOC(=O)c1c(C)[nH]c(C(=O)OCCOc2ccccc2C)c1C	hgDAF-12 ag 11 (no result: AHR act)
COc1ccc(-c2[nH]ncc2N=Nc2cc(C)cc(C)c2)cc1	AHR act 66
COc1cc(O)c(C(C)=O)c(CC(=O)O)c1	ssDAF12 agonist 0.9
O=C(NCc1ccco1)c1ccc(-c2ccccc2Cl)o1	DAX1 inh-2 7.0
CCOc1ccc(/C=N/OCC(=O)Nc2cc(C)on2)cc1	ssDAF12 agonist 1.6
COc1ccc2oc3ccccc3c(=O)c2c1	none
Cc1ccc2sc(NNC(=O)c3cc(-c4cccs4)nc4ccccc34)nc2c1C	none (no result: DAX1 inh-2)
O=C(O)CNC(=O)C(Cc1ccccc1)NC(=O)OCc1ccccc1 (configuration not stated)	none
CC(C)CCN1C(=O)c2cccc3c(N)ccc(c23)C1=O	AHR act 65
Cc1ccc(Cn2c(SC(C)C(N)=O)nc3ccccc3c2=O)cc1 (configuration not stated)	none
O=C(CCc1ccccc1)Nc1ccc(N2CCOCC2)cc1	none
Oc1ccc(/C=N/N2CCOCC2)c(O)c1O	DAX1 inh-2 6.2
O=C(Nc1ccccc1Cl)ON=C1c2ccccc2-c2ccccc21	none (no result: DAX1 inh-1, hcDAF12 agonist, ssDAF12 agonist, hgDAF-12 ag)
CCOc1ccc(Cn2nnc(C(=O)Nc3cc(C)cc(C)c3)c2N)cc1	none
Cc1c2cnccc2c(C)c2c1oc1ccccc12	hgDAF-12 ag 11 (no result: AHR act)
Cc1cc(C)nc(-n2nc(C)c(C3(O)C(=O)Nc4ccc(F)cc43)c2N)n1 (configuration not stated)	none
C/C(=C\c1ccc(Cl)cc1)C(=O)c1c(C)cc(C)[nH]c1=O	DAX1 inh-2 4.5
CCOC(=O)c1c(C)n(C)c2ccc(OC)c(NS(=O)(=O)c3ccc(Cl)s3)c12	none
N=c1c2c(ncn1CCCO)Oc1cc(O)ccc1C2c1ccccc1 (configuration not stated)	none
COC(=O)c1ccc(CN2CCCC(C(=O)Nc3cccc(-n4cccn4)c3)C2)cc1 (configuration not stated)	none
O=C(O)CSCC(=O)N1N=C2/C(=C/c3ccccc3)CCCC2C1c1ccccc1 (configuration not stated)	AHR act 49
COc1ccc(/C=C2\SC(=O)N(CCC(=O)N3CCCCC3)C2=O)cc1OC	DAX1 inh-2 5.8
CCC(C)C(=O)Nc1nc2ccc(OC)cc2s1 (configuration not stated)	none (no result: DAX1 inh-2)
COc1ccc(N(C(=O)c2ccco2)C(C(=O)NC2CCCC2)c2ccco2)cc1OC (configuration not stated)	none
CSc1nc(-c2ccccc2)nc2c1COC(C)(C)C2	none
Cn1c(CN2CCN(c3cccc(Cl)c3)CC2)nc2ccccc21	hcDAF12 agonist 5.8
Cc1nc2ccc(NC(=O)c3ccccc3)cc2s1	hgDAF-12 ag 11
O=C1COc2ccc(C(=O)C[n+]3cccc(O)c3)cc2N1	none
CC(C)[C@H](NC(=O)OCc1ccccc1)C(=O)OCC(=O)N1CCCCC1	hgDAF-12 ag 12 (no result: AHR act)
CN1CCN(C(=O)CCc2nc3ccccc3c(=O)[nH]2)CC1	hcDAF12 agonist 6.0
CCCOc1ccccc1N/C(N)=N/c1nc(C)cc(C)n1	AHR act 56
CCC(=O)Nc1ccc(S(=O)(=O)Nc2ccccn2)cc1	ssDAF12 agonist 1.4
O=C(NC(=S)NC1CCCCCC1)c1cncc(Br)c1	hgDAF-12 ag 11.1
COc1cc(N)ccc1NC(=O)c1cccs1	AHR act 60
O=C(/C=C/c1cccs1)N1CCN(c2ccccc2F)CC1	none
